Ten compounds from PubChem BioAssay AID540303 (National Center for Advancing Translational Sciences (NCATS), 2011) can be followed below.

SMILES strings stand for the structures. Hit rate of the full screen: of about 330,000 compounds, about 1,000 (0.3%) were called active. A call without a number means that no potency is given here. About 3% were inconclusive and are not listed. Calls follow the shape of the dose curve; as a rule, active = well fitted inhibition curve with a large enough effect; inconclusive = small, poorly fitted or top-dose-only effect; inactive = no such curve, though single readings can be large or run the other way; tested in mouse RAW 264.7 cells. Only a selection was taken, and actives are over-represented in it overall.
Potency is read from the fitted curve at half-maximal effect.

The assay is described as follows: qHTS for Inhibitors of Cell Surface uPA Generation. Also: nearly all actives have a fitted effect of over 55% in size. The following applies: cell surface uPA generation assay; series mostly up to 38.3 µM. An excerpt:
The overall objective of this project is to perform a quantitative high throughput screen (qHTS) to identify novel compounds that inhibit the generation of cell surface urokinase activity. The urokinase plasminogen activator (uPA) is one of the two primary endogenous systems that mediate plasminogen activation into plasmin. Members of this system, including uPA and its receptor (uPAR), are overexpressed in several malignant tumors. This system plays a major role in adhesion, migration, invasion and metastasis of cancer cells. Small molecule inhibitors of the uPA system will serve as probes to understand the molecular mechanisms of the uPA cascade and better understanding the microenvironmental circumstances that facilitate the activation of plasminogen by uPA, and finally may provide novel candidate agents for anticancer drug therapy.
[…] […] Upon inhibition of the uPA activation cascade, the subsequent cell surface uPA activity-dependent translocation of LF into the cytoplasm is inhibited. ATP-Lite is used to measure intracellular ATP concentrations, which remain increased if LF entry into the cytoplasm is inhibited. This validation assay was performed using a small set of validation compounds.
NIH Chemical Genomics Center [NCGC]
NIH Molecular Libraries Probe Centers Network [MLPCN]
Assay Submitter (PI): Thomas Bugge, National Institute of Dental and Craniofacial Research, NIH
Cultured RAW 264.7 were dispensed into 1536-well clear bottom, white walled tissue culture plates at a density of 4000 cells/well and were incubated overnight (12-16 h) at 37 C in a 5% CO2 incubator. Serially diluted compounds in 23 nl DMSO were added to cells. […] Compound and reagent-treated plates were incubated for 24 h at 37 C in a 5% CO2 incubator. Perkin Elmer ATPlitetrade mark 1 step (3 ul) was then added to each well. Luminescence was detected using a Perkin Elmer ViewLuxtrade mark plate reader.
1.Dispensing RAW 264.7 cells into 1536-well, white walled tissue culture plates at a density of 4000 cells/well (4 uL).
2.Incubation at 37 C in a 5% CO2 incubator overnight.
3.Serially diluting compounds (1:5 serial dilution; 0.0024 uM to […] final concentration) in 23 nl DMSO.
5.Incubating the compound and reagent-treated plates for 24 hours at 37 C in a 5% CO2 incubator.
6.Adding ATP-Lite (3 ul).
7.Reading plates by ViewLux with an exposure length of 5 seconds.
(Quantitative high-throughput screening tests each substance at several concentrations.)
In the case of `CC1=CC(=Cc2sc3ccccc3[n+]2C)C=C(C)O1`, the Potency was 5.01 µM (active).
The result for `CC1C(=O)OC2CCN3CC=C(COC(=O)C(C)(O)C1(C)O)C23` (stereo not given) reads “inactive”; that for `Cc1cc(C)c2c(c1)NP(=S)(c1ccccc1)N2` (stereo not given), “inactive”.
The same measure for `CC12CCC3C(CCC4CC(=O)CCC43C)C1CC(=NO)C2=O` (stereo not given): “inactive”; for `CCOc1ccc(-c2cc(C)[n+](CCN(CC)CC)c(-c3ccc(OCC)cc3)c2)cc1`: 3.55 µM (active); for `CC1CCCN1CCC(C(N)=O)(c1ccccc1)c1ccccc1` (stereo not given): “inactive”.
The result for `CC1(c2cccc([N+](=O)[O-])c2)CC(C)(C)N(C(=O)c2ccccc2)c2ccccc21` (stereo not given) reads “inactive”.
On to `CC(=O)OC1C2(CC3N4C(=O)C5(CO)SSC4(CC31O)C(=O)N5C)OC(C)C(C)(C)C2=O` (stereo not given), for which the Potency entry is “inactive”.
The result for `CCOC(=O)C1(c2ccccc2)CCN(CC(O)c2ccc(NC(C)=O)cc2)CC1` (stereo not given) reads “inactive”.
The same measure for `C=C(C)C1(CCCC)C(=O)NC(=S)NC1=O`: “inactive”.
